Screen size: about 50,000 compounds; about 800 (1.6%) showed an effect of 50% or more. What follows is part of a selection rich in strong results, with near analogues and random picks from the rest.

This test deals with Bcl-2-like protein 10 (Homo sapiens) (UniProt Q9HD36). As to the kind of experiment: Phenotype converters, Bcl-B/TR3 peptide binding displacement, primary biochemical FP (AID 1240).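 Further: 0% = Bcl-B with tracer peptide and DMSO and 100% = tracer peptide lacking Bcl-B.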 As to conditions: GST-Bcl-B / FITC-TR3 peptide fluorescence polarization; stronger effect = higher value; compound at 3.75 mg/L.
Chain of Bcl-2-like protein 10 (Homo sapiens) (Q9HD36 whole entry, looked up): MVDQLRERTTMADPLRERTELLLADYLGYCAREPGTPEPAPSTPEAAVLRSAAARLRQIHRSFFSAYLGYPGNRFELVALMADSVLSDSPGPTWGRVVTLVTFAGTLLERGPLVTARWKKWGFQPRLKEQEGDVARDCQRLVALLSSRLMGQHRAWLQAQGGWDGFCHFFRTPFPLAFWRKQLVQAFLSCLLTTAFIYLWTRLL
As to `COc1ccc(Cc2noc(COc3ccc(Cl)cc3)n2)cc1`, the displacement was 2.7%.
As for `O=C1NC(=O)/C(=C\c2ccc(Oc3ccc(C(F)(F)F)cc3[N+](=O)[O-])c(Cl)c2)S1`, the displacement is 5.5%.
With `CCOc1ccc2nc(NC(=O)c3ccccc3O)sc2c1`, the displacement is -1%.
As to `COc1ccc(OC)c(N(CC(=O)N/N=C/c2ccc(OC3CSC3)cc2)S(=O)(=O)c2ccccc2)c1`, the displacement stood at 7.5%.
On to `Cc1c(NC(=O)/C=C/c2ccccc2)c(=O)n(-c2ccccc2)n1C`, for which the displacement amounted to 2.7%.
The value for `CCOc1cc(C2CC(=O)NC(C)=C2C(=O)OC)cc(Br)c1OC` (stereo not drawn) was 10.6%; that for `CCOC(=O)C1=C(C)NC(C)=C(C(=O)OCC)C1c1ccc(F)cc1` was 0%.
The value for `CCOc1cc(/C=C2\SC(=S)N(CCOC)C2=O)ccc1O` was 89.2%; that for `COCCOC(=O)c1ccc(NC(=O)c2ccccc2CCc2ccccc2)cc1` was 7.1%.
Under `CN(C)c1ccc(/C=N/NC(=O)CNC(=O)c2ccc(F)cc2)cc1` stands 2.3%; under `CN1C(=O)C(=Cc2ccc(-c3cccc(Cl)c3Cl)o2)C(=O)N(C)C1=O`, 4.6%.
For the compound `O=C(N/N=C/c1ccc(O)cc1)c1cc(C2CC2)[nH]n1`, the displacement was -10.1%.
As for `O=C(NN1C(=O)/C(=C/c2ccc(O)cc2)SC1=S)c1ccccc1Br`, the displacement amounted to -72.2%.
With `O=C1c2cccc3cccc(c23)C(=O)N1/N=C/c1ccco1`, the displacement is 25.1%.
For `O=C(Nc1ccccc1)/C(=C\c1cccc(Br)c1)NC(=O)c1ccccc1`, the displacement is 4.5%.
Under `Cc1ccc(/C(O)=C2\C(=O)C(=O)N(c3nncs3)C2c2cccc(Br)c2)cc1` (stereo not drawn) stands 18.7%; under `O=C1c2ccccc2-c2c(NC3CCCCC3)c(=O)[nH]c3cccc1c23`, 150%; under `Cc1cc(/C=C2/SC(=S)NC2=O)c(C)n1-c1ccc(F)cc1`, -6.4%.
In the case of `COc1ccccc1CC(=O)Nc1cc(C)ccn1`, the displacement turned out to be 12.9%.
Under `Oc1c(Br)cc2oc3c(c2c1/C=N/c1ncn[nH]1)CCCC3` stands 8.5%; under `CCCC1=NN2C(=N)/C(=C/c3ccc(-c4ccc([N+](=O)[O-])cc4C)o3)C(=O)N=C2S1`, 140%.
With `COc1ccc(NC(=O)c2cnccn2)cc1`, the displacement stood at 105%.
Under `COCCOC(=O)c1ccc(NC(=O)COc2ccc3c(C)cc(=O)oc3c2)cc1` stands 90.3%; under `COc1cc(C)nc(Nc2nc(C)c3ccc(C)cc3n2)n1`, 13.2%.
With `CC(=O)Nc1ccc2sc(C)nc2c1`, the displacement was 12.9%.
The value for `O=C(O)C(Cc1ccccc1)N1C(=O)/C(=C/c2ccc(O)cc2)SC1=S` (stereo not drawn) was -23.7%; that for `Cc1ccccc1N1C(=O)c2ccc(C(=O)O)cc2C1=O` was -3.3%.
As to `CCOc1cc(/C=N/NC(=O)c2ccncc2)ccc1OC(=O)c1ccc([N+](=O)[O-])cc1`, the displacement is 6.9%.
Under `CCCCN1C(=O)/C(=C\c2ccc(N(CC)CC)cc2)SC1=S` stands -18.9%; under `O=C(/C=C\Nc1ccc(Br)cn1)c1ccc(Cl)cc1`, 61.9%.
Under `Cc1ccc(C(=O)/C=C/Nc2cccc(O)c2)cc1` stands -0.4%; under `Cc1no[n+]([O-])c1COc1ccc(/C=C2\N=C(c3ccccc3)OC2=O)cc1`, -9.9%; under `O=C(Nc1ccc2c(c1)OCO2)C(=O)Nc1ccc2c(c1)OCO2`, 21.3%.
Under `Cc1ccc(-c2ccccc2)n1-c1cccc(C(=O)O)c1` stands 1.2%; under `O=C(CCN1C(=O)/C(=C\c2cccs2)SC1=S)Nc1ccc(Cl)cc1`, 77.4%.
For the compound `COc1ccc(N2C(=O)C3C(c4ccccc4Cl)OC4(C(=O)c5ccccc5C4=O)C3C2=O)c(OC)c1` (stereo not drawn), the displacement amounted to 12.5%.
Under `Cc1cc(C=C2C(=O)c3ccccc3C2=O)c(C)n1-c1cccnc1` stands -15.5%.
With `O=C(CSCC(=O)Nc1cccc(C(F)(F)F)c1)Nc1ccccc1`, the displacement amounted to -10.4%.
Turning to `COC(=O)CCN1C(=O)/C(=C\c2ccc(C)cc2)SC1=S`, the displacement was 0.6%.
As to `COc1cccc(NS(=O)(=O)c2ccc(OC)c(Br)c2)c1`, the displacement amounted to -4.6%.
Under `Cc1[nH]c2ccccc2c1/C=C/c1nc2ccccc2c(=O)n1C` stands 186%.
The value for `O=C(Cn1cc(/C=C2\SC(=S)NC2=O)c2ccccc21)Nc1ccccc1` was -11.9%.
The value for `O=C(Cn1c2ccccc2c(=O)c2ccccc21)N/N=C/c1cc([N+](=O)[O-])ccc1N1CCCCC1` was -6.8%.
`CCc1ccc(-c2nc3cc(NC(=O)c4ccccc4OC)ccc3o2)cc1`: the displacement came out at 8.5%.
The value for `Cc1ccc(NC(=O)CN(c2ccc(C(C)C)cc2)S(=O)(=O)c2ccccc2)c(C)c1` was 5.6%.
The value for `Cc1ccc(/C(O)=C/c2nc3ccccc3oc2=O)o1` was 116%.
The value for `COc1ccc2ccccc2c1C=Nc1ccc(C)c(I)c1` was -9.7%; that for `COc1ccc(-c2nn(-c3ccccc3)cc2/C=C2\N=C(c3ccccc3)OC2=O)cc1[N+](=O)[O-]` was 93.8%.
In the case of `Cc1ccc(/C=C2\SC(=S)N(CCc3ccccc3)C2=O)cc1`, the displacement is 17%.
The value for `CC1(C)Cc2ccccc2-c2nnc(-c3cccs3)n21` was -8.6%; that for `COc1ccc(C2=C/C(=C/c3ccccc3OC)C(=O)O2)cc1` was 85.1%.
Under `COc1ccccc1N1C(=O)c2cccc3c(Cl)ccc(c23)C1=O` stands 22.2%; under `COC(=O)c1cccc(-n2c(C)cc(/C=C3\SC(NC(C)=O)=NC3=O)c2C)c1`, 1.1%.
Under `COc1ccc(/C=C2\N=C(c3ccccc3F)OC2=O)c(OC)c1` stands 72.1%; under `COc1cc(Br)c(/C=c2/sc3nc4ccccc4n3c2=O)cc1OC`, 132%; under `CCOC(=O)/C(C#N)=C\c1ccc(F)cc1`, 2.3%.
On to `COC(=O)c1cnn2c1NC(c1ccccc1)CC2C(F)(F)F` (stereo not drawn), for which the displacement is 6.5%.
Consider `CN1C(=O)/C(=C\c2ccc(OCCOc3ccc([N+](=O)[O-])cc3)cc2)SC1=S`, for which the displacement is -0.4%.
Under `Cc1ccc([N+](=O)[O-])cc1-c1ccc(/C=C2/C(=O)NC(=O)N(c3ccccc3)C2=O)o1` stands 82.8%; under `CCN(CC)c1ccc(/C=C2N=C(/C=C/c3ccccc3)OC/2=O)cc1`, -28%.
On to `CCOc1cc(/C=C2/C(=O)NC(=O)N(c3ccc(OC)cc3)C2=O)ccc1OCCOc1ccc([N+](=O)[O-])cc1`, for which the displacement is -0.9%.
Under `CC(=O)Nc1ccc2oc(-c3ccc4nc(NC(C)=O)sc4c3)nc2c1` stands -4.1%; under `CCC(C)NC(=O)CN(c1ccccc1)S(=O)(=O)c1ccccc1[N+](=O)[O-]` (stereo not drawn), -8%.

These data come from PubChem BioAssay AID1240 (Sanford-Burnham Center for Chemical Genomics, 2008).
